Screening results: PubChem, National Center for Advancing Translational Sciences (NCATS)
The list is not random: actives were taken first. Their share in the collection is about 11%.
JMJD2A Tudor inh – qHTS Assay for Inhibitors of JMJD2A-Tudor Domain | Lysine-specific demethylase 4A (Homo sapiens), O75164 | AlphaScreen JMJD2A-Tudor / H3K4me3 peptide binding | Potency, µM (titrated, usually from 114 µM), most hits filed as inhibitors | 390,000 tested, 4.4% active | AID 504339, 2011; note: nearly all actives have a fitted effect of over 50% in size
PLK1 PBD inh – qHTS for Inhibitors of PLK1-PDB (polo-like kinase 1 - polo-box domain): Primary Screen. Serine/threonine-protein kinase PLK1 (Homo sapiens), P53350. Plk1 PBD binding of FITC phosphopeptide, fluorescence polarization. Potency, µM, usual class: inhibitors. 360,000 tested, 2.8% active. AID 720504, 2013; note: series mostly up to about 57 µM; nearly all actives have a fitted effect of over 65% in size
HP1b binding inh – HTS for Inhibitors of HP1-beta Chromodomain Interactions with Methylated Histone Tails | Chromobox protein homolog 1 (Homo sapiens), P83916 | AlphaScreen HP1-beta / biotin-H3K9me3 peptide binding | Potency, µM (titrated, usually from 114 µM), most hits filed as inhibitors | 390,000 tested, 0.56% active | AID 540317, 2011; note: nearly all actives have a fitted effect of over 70% in size
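Compound inhibition of the preformed complex between 50 nM HP1-beta and 50 nM biotinylated H3K9me3 peptide was read by AlphaScreen. Buffer was PBS pH 7.4 with 0.01% Tween-20. Incubations ran 30 min at room temperature, with 10 ug/mL donor/acceptor beads.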
VDR inhibitor – Inhibitors of the vitamin D receptor (VDR): qHTS; Vitamin D3 receptor (Homo sapiens), P11473; VDR-SRC2-3 peptide fluorescence polarization, 2 h; Potency, µM, hits mostly inhibitors; 400,000 tested, 0.93% active; AID 504847, 2011
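VDR–SRC2-3 interaction, FP format. Cmpds 23 nl via pintool, brief spin, 2 h ambient incubation.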
G9a block – qHTS Assay for Inhibitors of Histone Lysine Methyltransferase G9a; Histone-lysine N-methyltransferase EHMT2 (Homo sapiens), Q96KQ7; Potency, µM (doses to about 102 µM), hits mostly inhibitors; AID 504332, 2011; 350,000 tested, 8.8% active; G9a H3K9 monomethylation, AlphaScreen, 2 h; note: nearly all actives have a fitted effect of over 75% in size
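Readings reflect AlphaScreen signal from monomethyl-H3K9 antibody detection. HMT at 20 nM; substrate b-H3K9 500 nM; cofactor SAM 20 uM; 2 h RT reaction; compounds tested as titrations in qHTS with 15 min preincubation.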
BAZ2B block – qHTS Assay for Inhibitors of BAZ2B; Bromodomain adjacent to zinc finger domain protein 2B (Homo sapiens), Q9UIF8; AlphaScreen BAZ2B-H3K14Ac peptide displacement; Potency, µM (titrated, usually from 114 µM), usual class: inhibitors; 360,000 tested, 4.4% active; AID 504333, 2011; note: nearly all actives have a fitted effect of over 60% in size
Target sequence (Q9UIF8 whole entry, looked up, the tested form may be a part): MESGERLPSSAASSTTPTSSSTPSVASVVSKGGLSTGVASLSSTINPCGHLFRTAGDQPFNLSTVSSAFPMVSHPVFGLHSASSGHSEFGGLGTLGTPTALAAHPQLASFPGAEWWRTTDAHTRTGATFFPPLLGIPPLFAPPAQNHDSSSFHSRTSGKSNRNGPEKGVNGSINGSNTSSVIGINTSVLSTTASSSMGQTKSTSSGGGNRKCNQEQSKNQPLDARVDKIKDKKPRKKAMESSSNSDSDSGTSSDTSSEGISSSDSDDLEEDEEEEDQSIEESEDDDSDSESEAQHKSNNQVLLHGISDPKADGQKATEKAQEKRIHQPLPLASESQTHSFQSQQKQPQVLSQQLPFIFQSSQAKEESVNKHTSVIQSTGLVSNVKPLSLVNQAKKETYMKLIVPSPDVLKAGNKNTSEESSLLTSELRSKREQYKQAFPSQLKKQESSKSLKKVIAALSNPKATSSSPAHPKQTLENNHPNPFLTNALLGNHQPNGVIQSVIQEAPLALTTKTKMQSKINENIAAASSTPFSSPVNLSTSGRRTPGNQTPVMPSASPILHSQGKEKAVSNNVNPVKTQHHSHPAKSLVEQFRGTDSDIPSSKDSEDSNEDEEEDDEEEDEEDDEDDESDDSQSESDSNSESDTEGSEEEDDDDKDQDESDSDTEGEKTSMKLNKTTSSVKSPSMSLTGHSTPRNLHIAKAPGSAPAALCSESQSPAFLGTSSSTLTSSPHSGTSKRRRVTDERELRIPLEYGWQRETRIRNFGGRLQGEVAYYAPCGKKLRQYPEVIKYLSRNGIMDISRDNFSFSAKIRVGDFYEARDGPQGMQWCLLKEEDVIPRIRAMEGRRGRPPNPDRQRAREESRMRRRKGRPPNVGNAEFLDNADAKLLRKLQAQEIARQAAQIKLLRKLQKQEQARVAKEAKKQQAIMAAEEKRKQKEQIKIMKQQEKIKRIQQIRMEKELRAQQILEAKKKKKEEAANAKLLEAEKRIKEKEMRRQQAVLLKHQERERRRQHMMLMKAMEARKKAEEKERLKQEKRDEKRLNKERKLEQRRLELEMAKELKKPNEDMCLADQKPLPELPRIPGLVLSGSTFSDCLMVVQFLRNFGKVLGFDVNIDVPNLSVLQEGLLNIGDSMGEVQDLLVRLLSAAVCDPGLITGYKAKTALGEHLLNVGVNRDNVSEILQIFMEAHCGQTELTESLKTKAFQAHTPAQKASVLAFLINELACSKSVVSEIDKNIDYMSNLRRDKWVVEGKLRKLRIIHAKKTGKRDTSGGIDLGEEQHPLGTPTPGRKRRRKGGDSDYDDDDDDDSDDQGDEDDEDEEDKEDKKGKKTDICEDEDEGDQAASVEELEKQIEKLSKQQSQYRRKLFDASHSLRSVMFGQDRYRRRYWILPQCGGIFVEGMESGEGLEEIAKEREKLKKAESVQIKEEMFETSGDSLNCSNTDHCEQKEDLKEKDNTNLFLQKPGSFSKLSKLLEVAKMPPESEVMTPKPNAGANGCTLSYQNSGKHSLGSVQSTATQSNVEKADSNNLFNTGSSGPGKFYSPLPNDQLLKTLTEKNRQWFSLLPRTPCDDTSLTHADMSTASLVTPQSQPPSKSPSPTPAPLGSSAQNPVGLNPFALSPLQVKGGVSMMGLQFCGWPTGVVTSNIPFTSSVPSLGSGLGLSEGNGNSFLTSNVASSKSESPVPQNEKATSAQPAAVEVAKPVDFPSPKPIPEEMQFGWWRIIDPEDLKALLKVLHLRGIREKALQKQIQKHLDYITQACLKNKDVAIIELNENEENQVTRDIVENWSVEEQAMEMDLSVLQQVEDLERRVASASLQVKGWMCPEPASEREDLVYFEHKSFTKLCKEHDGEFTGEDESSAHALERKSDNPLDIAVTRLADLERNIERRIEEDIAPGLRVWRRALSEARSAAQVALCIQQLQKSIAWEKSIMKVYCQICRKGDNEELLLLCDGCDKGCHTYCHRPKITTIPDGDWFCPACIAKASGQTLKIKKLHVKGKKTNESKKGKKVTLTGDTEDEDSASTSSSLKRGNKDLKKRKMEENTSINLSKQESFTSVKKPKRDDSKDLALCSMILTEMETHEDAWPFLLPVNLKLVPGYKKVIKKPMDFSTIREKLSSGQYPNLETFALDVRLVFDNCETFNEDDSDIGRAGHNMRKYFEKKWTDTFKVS
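Multi-concentration screen (max 110 uM) measuring displacement of acetylated histone H3 peptide from BAZ2B by AlphaScreen, using 50 nM protein, 50 nM peptide and 10 ug/mL streptavidin donor plus Ni-chelate acceptor beads.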
Hits are given with their value; – = inactive; ? = inconclusive; · = not tested or not shown; [ ] = remark or other dose. Calls come from the whole dose curve; as a rule, active = well fitted curve in the direction sought with a large enough effect; inconclusive = small, poorly fitted or top-dose-only effect, or another doubt; inactive = no such curve, though single readings can be large; an effect the other way counts as inactive or inconclusive.

SMILES	JMJD2A Tudor inh	PLK1 PBD inh	HP1b binding inh	VDR inhibitor	G9a block	BAZ2B block
CN(Cc1ccccc1)C(=C(Cl)Cl)/C(=C1/NCCN1C)[N+](=O)[O-]	–	–	–	–	50µM	–
CN(C)c1ccc(NC(=O)Nc2csc3ccccc23)cc1	?	–	–	–	8.91µM	35.5µM
COc1ccc(OCc2nc3c4cc(OC)c(OC)cc4nc(=S)n3[nH]2)cc1	–	–	–	–	1µM	–
COc1ccc(/C=C/c2nnc(NC(=O)CSc3ccc(Cl)cc3)s2)cc1	–	–	–	–	–	–
O=C(c1cccc([N+](=O)[O-])c1)c1ccc2[nH]c(=O)[nH]c2c1	–	–	–	–	79.4µM	–
O=C1NC(=S)SC1=Cc1ccccc1Br	?	–	?	?	·	·
CN(C)CCCn1c(SCc2c(Cl)cccc2Cl)nnc1-c1ccncc1	20µM	–	?	–	10µM	71µM
COc1ccc(CN2CCC(C)CC2)cc1OCc1ccccc1	–	–	–	–	–	–
S=c1[nH]nc(-c2ccc3ncccc3c2)n1-c1ccc2c(c1)OCCO2	?	–	–	–	2.2µM	–
CCOC(=O)N1CCC(NC(=O)C2CCCN(C(=O)N3CCOc4ccccc43)C2)CC1 (configuration not stated)	–	–	–	–	–	–
OCC1OC(n2cnc3c(N4CCCCC4)ncnc32)C(O)C1O (configuration not stated)	–	–	–	–	·	·
Cc1ccc(S(=O)(=O)N(C)CC(=O)Nc2nnc(CC(C)C)s2)cc1	–	–	–	–	–[12.7 µM]	–
CCOC(=O)c1ccc(NC(=O)c2nc[nH]c2C(=O)NCCNC(=O)c2[nH]cnc2C(=O)Nc2ccc(C(=O)OCC)cc2)cc1	–	–	–	–	·	·
CC[C@H](C)[C@@H]1NC(=O)c2cc([N+](=O)[O-])cc(F)c2NCCCC[C@@H](C(N)=O)NC(=O)[C@H](CC(N)=O)NC1=O	–	–	–	?	?	–
CC(C)c1ccc2oc(=O)cc(CN3CCN(c4ccc(F)cc4)CC3)c2c1	–	–	–	–	50µM	–
COc1ccc(N2CC(C(=O)N3CCN(Cc4ccc5c(c4)OCO5)CC3)CC2=O)cc1 (configuration not stated)	–	–	–	–	–	–
COc1ccccc1NC(=O)COC(=O)c1ccc(S(=O)(=O)N2CCCCCC2)cc1	–	–	–	–	·	·
CCCCN1CCCc2cc(CN(CCCN3CCOCC3)C(=O)Nc3ccc(OCC)cc3)ccc21	13µM	·	?	–	?	–
CC[C@H](C)[C@H](NC(=O)[C@H](CC(C)C)NC(=O)[C@@H](N)CO)C(=O)NCC(=O)N[C@@H](CCCCN)C(=O)N[C@H](C(=O)O)C(C)C	·	·	·	–	·	·
O=C(Cc1ccccc1)NCCS(=O)(=O)N1CCN(c2ccccc2)CC1	–	–	–	–	50.1µM	–
CCCC(CCC)C(=O)Oc1cc(C)[nH]c(=O)c1[N+](=O)[O-]	–	–	–	?	–	–
Cc1ccc(C2(c3ccccc3)NC(=O)N(CC(=O)NC3CCCCC3)C2=O)cc1C (configuration not stated)	–	–	–	–	14µM	–
C=CCn1c(-c2cccn(Cc3ccccc3)c2=O)n[nH]c1=S	28µM	–	–	–	40µM	–
CCN(C(=O)CSc1nnc(-c2cc(OC)c(OC)c(OC)c2)o1)c1ccccc1	?	·	–	–	–	56µM
CCN(CC)c1ccc(NC(=O)c2sc3nc4c(cc3c2N)CN(C)CC4)cc1	–	·	–	–	?	?
CCC1CCCCN1C(=O)Cn1c(=O)n(-c2ccccc2C(F)(F)F)c(=O)c2c(C)c(C(=O)N(C)C)sc21 (configuration not stated)	–	·	–	–	–	–
O=C(Nc1cccc(Cl)c1)c1nc[nH]c1C(=O)Nc1ccccc1F	·	–	·	·	·	·
CCOC(=O)c1c(-c2ccc(C)cc2)csc1NC(=O)C1CC=CCC1C(=O)O (configuration not stated)	–	26.7µM	–	?	?	–
O=C(O)CCNS(=O)(=O)c1ccc2ccccc2c1	–	–	–	–	–	?
